Reference: PubChem BioAssay (NCI)
This is part of a sample that, as a whole, favours compounds with a hit. Of some 83,000 tested, about 20% had one in any assay.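 Growth was measured after 48 h exposure to one concentration of compound in 96-well plates. Values under 10 count as active.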 Activity calls are given as the source filed them.

Key:
Test in all cases: NCI-60 one-dose screen, 48 h (100 = growth as untreated, 0 = no growth, -100 = all killed)
Details in all cases: 10 µM unless noted
HCT-15 colon = test system: HCT-15 colon
HT29 colon = test system: HT29 colon
SNB-75 CNS = test system: SNB-75 CNS
SNB-19 CNS = test system: SNB-19 CNS
U251 CNS = test system: U251 CNS
PC-3 prostate = test system: PC-3 prostate
SK-MEL-5 melanoma = test system: SK-MEL-5 melanoma
UACC-62 melanoma = test system: UACC-62 melanoma
LOX IMVI melanoma = test system: LOX IMVI melanoma
SK-MEL-28 melanoma = test system: SK-MEL-28 melanoma

Measured: growth

O=C1c2ccccc2OC=C(c2ccccc2)N1CCCCNc1ccc(F)cc1
inactive: HCT-15 colon 90.3% | HT29 colon 76.9% | SNB-75 CNS 90.7% | SNB-19 CNS 87.3% | U251 CNS 81.8% | PC-3 prostate 47.2% | SK-MEL-5 melanoma 94.3% | UACC-62 melanoma 76.3% | LOX IMVI melanoma 86.1% | SK-MEL-28 melanoma 104%

O=C(Nc1cccc(-n2ccc3c(NC(=O)c4ccccc4)nccc32)c1)Nc1ccc(Cl)c(C(F)(F)F)c1
inactive: HCT-15 colon 10.6% | SNB-75 CNS 54.7% | SNB-19 CNS 24.8% | PC-3 prostate 20.4% | UACC-62 melanoma 20.9% | LOX IMVI melanoma 11.8% | SK-MEL-28 melanoma 44.5%
active: HT29 colon -38.9% | U251 CNS 9.27% | SK-MEL-5 melanoma -35.5%

Fc1cccc(F)c1C#Cc1ccc2cccnc2c1
inactive: HCT-15 colon 74.9% | HT29 colon 69% | SNB-75 CNS 97.8% | SNB-19 CNS 91.3% | U251 CNS 80.6% | PC-3 prostate 86.1% | SK-MEL-5 melanoma 71.9% | UACC-62 melanoma 71.3% | LOX IMVI melanoma 86.9% | SK-MEL-28 melanoma 106%

O=C(Nc1ccc(Cl)c(Cl)c1)Nc1ccc(Cl)c([N+](=O)[O-])c1
inactive: SNB-75 CNS 16.2% | SNB-19 CNS 15.1% | SK-MEL-28 melanoma 12.8%
active: HCT-15 colon 5.16% | HT29 colon 2.02% | U251 CNS 6.28% | PC-3 prostate -0.546% | SK-MEL-5 melanoma -90.2% | UACC-62 melanoma 9.51% | LOX IMVI melanoma -19%

O=S(=O)(CCN1CCOCC1)Nc1cncc(-c2ccc3ncnc(Nc4ccc(F)c(Cl)c4)c3c2)c1
inactive: HCT-15 colon 84.6% | HT29 colon 73.6% | SNB-75 CNS 56.3% | SNB-19 CNS 61% | U251 CNS 68.9% | PC-3 prostate 53.2% | SK-MEL-5 melanoma 95.4% | UACC-62 melanoma 77.5% | LOX IMVI melanoma 56.6% | SK-MEL-28 melanoma 81.7%

O=C(O)c1cn(C2CC2)c2cc(N3CCN(C(=O)CSc4nc(NS(=O)(=O)c5ccccc5)cc(=O)[nH]4)CC3)c(F)cc2c1=O
inactive: HCT-15 colon 94.9% | HT29 colon 119% | SNB-75 CNS 98.8% | SNB-19 CNS 99.3% | U251 CNS 97.7% | PC-3 prostate 85% | SK-MEL-5 melanoma 94.6% | UACC-62 melanoma 83.8% | LOX IMVI melanoma 90.9% | SK-MEL-28 melanoma 98%

COc1ccc(Cl)cc1NC(=O)c1cc2c([nH]1)-c1nc(N)sc1CCC2
inactive: HCT-15 colon 97.7% | HT29 colon 83.2% | SNB-75 CNS 105% | SNB-19 CNS 112% | U251 CNS 101% | PC-3 prostate 97.8% | SK-MEL-5 melanoma 101% | UACC-62 melanoma 93.1% | LOX IMVI melanoma 91.7% | SK-MEL-28 melanoma 103%

Nc1nc(Nc2ccc(OCc3cccc(F)c3)cc2)c2c(n1)[nH]c1ccc(O)cc12
inactive: SNB-19 CNS 12.3%
active: HCT-15 colon -8.62% | HT29 colon -84.2% | SNB-75 CNS -63.5% | U251 CNS -91% | PC-3 prostate 4.64% | SK-MEL-5 melanoma -78.1% | UACC-62 melanoma -75.1% | LOX IMVI melanoma -96% | SK-MEL-28 melanoma -67.4%

CC(C)(C)C(=O)Nc1nc2c(s1)CCc1ccn(S(=O)(=O)c3ccccc3)c1-2
inactive: HCT-15 colon 92.8% | HT29 colon 79.5% | SNB-75 CNS 89.6% | SNB-19 CNS 116% | U251 CNS 94.1% | PC-3 prostate 81.1% | SK-MEL-5 melanoma 99.9% | UACC-62 melanoma 77.2% | LOX IMVI melanoma 84.5% | SK-MEL-28 melanoma 101%

Nc1nccc2c1ccn2-c1ccc(NC(=O)c2ccc(N3CCOCC3)c(C(F)(F)F)c2)cc1
active: HT29 colon -39.7% | SNB-19 CNS 0.546% | SK-MEL-5 melanoma -89.6% | UACC-62 melanoma 6.43% | LOX IMVI melanoma -45.3%
inactive: HCT-15 colon 14.1% | SNB-75 CNS 25.7% | U251 CNS 12% | PC-3 prostate 10.4% | SK-MEL-28 melanoma 48.9%

COC1OCC(OS(=O)(=O)c2ccc(C)cc2)C(OC(=O)c2ccccc2)C1OC(=O)c1ccccc1 (stereo not given)
inactive: HCT-15 colon 38.3% | SNB-75 CNS 32.5% | SNB-19 CNS 61.2% | U251 CNS 39.3% | PC-3 prostate 47.8% | SK-MEL-5 melanoma 30.7% | UACC-62 melanoma 36.1% | LOX IMVI melanoma 44.8% | SK-MEL-28 melanoma 57.7%
active: HT29 colon 7.49%

Cc1ccc2c(c1)Nc1ccc(C)cc1C2(C)C
inactive: HCT-15 colon 96% | HT29 colon 79% | SNB-75 CNS 83.9% | SNB-19 CNS 115% | U251 CNS 100% | PC-3 prostate 90.6% | SK-MEL-5 melanoma 97.9% | UACC-62 melanoma 100% | LOX IMVI melanoma 101% | SK-MEL-28 melanoma 105%

COc1ccc(Cl)cc1NC(=O)c1cc2c([nH]1)-c1nc(NC(=O)C(C)(C)C)sc1CC2
inactive: HCT-15 colon 49.1% | HT29 colon 59.1% | SNB-75 CNS 50.5% | SNB-19 CNS 44% | PC-3 prostate 61.4% | SK-MEL-5 melanoma 55.5% | UACC-62 melanoma 81.2% | LOX IMVI melanoma 53.4% | SK-MEL-28 melanoma 94.2%
active: U251 CNS 9.52%

COc1cc(/C=C/C(=O)c2c(C)n([O-])c3cc(C)c(C)cc3[n+]2=O)cc(OC)c1OC
inactive: HCT-15 colon 51.7% | HT29 colon 70.6% | SNB-75 CNS 50.5% | SNB-19 CNS 60.5% | U251 CNS 45.8% | PC-3 prostate 59.6% | SK-MEL-5 melanoma 59% | UACC-62 melanoma 64% | LOX IMVI melanoma 51.7% | SK-MEL-28 melanoma 72.9%

COCCNC(C(=O)c1ccccc1)c1ccccc1 (stereo not given)
inactive: HCT-15 colon 99.6% | HT29 colon 107% | SNB-75 CNS 88.2% | SNB-19 CNS 97% | U251 CNS 95.1% | PC-3 prostate 92.7% | SK-MEL-5 melanoma 96.6% | UACC-62 melanoma 97.9% | LOX IMVI melanoma 103% | SK-MEL-28 melanoma 105%

Cc1[nH]n(C(=O)c2ccncc2)c(=O)c1N=Nc1ccc(S(=O)(=O)Nc2ccncn2)cc1
inactive: HCT-15 colon 112% | HT29 colon 109% | SNB-75 CNS 93.9% | SNB-19 CNS 105% | U251 CNS 105% | PC-3 prostate 100% | SK-MEL-5 melanoma 106% | UACC-62 melanoma 98.8% | LOX IMVI melanoma 93.6% | SK-MEL-28 melanoma 112%

CCc1c(C)c2cc3nc(NCc4ccccc4)oc3c(C)c2oc1=O
inactive: HCT-15 colon 74.7% | HT29 colon 60.5% | SNB-75 CNS 36.2% | SNB-19 CNS 59.2% | U251 CNS 54.8% | PC-3 prostate 73.3% | SK-MEL-5 melanoma 75.9% | UACC-62 melanoma 47.1% | LOX IMVI melanoma 80.4% | SK-MEL-28 melanoma 72.9%

Cc1ccc2c(C3C(C#N)=C(N)Oc4cc5ccccc5cc43)cc(=O)oc2c1 (stereo not given)
active: HT29 colon 6.66%
inactive: HCT-15 colon 31% | SNB-75 CNS 20.3% | SNB-19 CNS 29.9% | U251 CNS 23.5% | PC-3 prostate 18.8% | SK-MEL-5 melanoma 13.6% | UACC-62 melanoma 39.2% | LOX IMVI melanoma 38.4% | SK-MEL-28 melanoma 64.4%

O=C(Nc1ccccc1Cl)c1c[nH]c(=O)c(-c2ccc(N3CCCOC4(CC4)C3)cc2)c1
active: SK-MEL-5 melanoma 8.08%
inactive: HCT-15 colon 78.8% | HT29 colon 70.5% | SNB-75 CNS 73% | SNB-19 CNS 72.4% | U251 CNS 75.9% | PC-3 prostate 57.5% | UACC-62 melanoma 63.5% | LOX IMVI melanoma 46.7% | SK-MEL-28 melanoma 78.4%

COc1ccc(C2=NN(C(=O)COc3ccc(Cl)cc3)C(O)(c3cc(F)c(Cl)cc3Cl)C2)cc1 (stereo not given)
inactive: HCT-15 colon 98.6% | HT29 colon 99.4% | SNB-75 CNS 88.2% | SNB-19 CNS 94.7% | U251 CNS 104% | PC-3 prostate 75% | SK-MEL-5 melanoma 114% | UACC-62 melanoma 111% | LOX IMVI melanoma 83.8% | SK-MEL-28 melanoma 103%

Oc1ccc(Cl)cc1Sc1cc(Cl)ccc1O
active: SK-MEL-5 melanoma -14.2%
inactive: HCT-15 colon 92.9% | HT29 colon 102% | SNB-75 CNS 63.4% | SNB-19 CNS 95.1% | U251 CNS 93.9% | PC-3 prostate 89.6% | UACC-62 melanoma 58.8% | LOX IMVI melanoma 88.1% | SK-MEL-28 melanoma 52.5%

CC(=O)Oc1ccc(C(OC(C)=O)OC(C)=O)cc1
inactive: HCT-15 colon 102% | HT29 colon 99.8% | SNB-75 CNS 106% | SNB-19 CNS 104% | U251 CNS 106% | PC-3 prostate 104% | SK-MEL-5 melanoma 105% | UACC-62 melanoma 101% | LOX IMVI melanoma 99.2% | SK-MEL-28 melanoma 107%

CN(C)CCS(=O)(=O)Nc1cc(-c2ccc3ncnc(Nc4ccc(F)c(Cl)c4)c3c2)cnc1Cl
inactive: SNB-19 CNS 41.6%
active: HCT-15 colon -2.7% | HT29 colon 2.45% | SNB-75 CNS 9.33% | U251 CNS -40.6% | PC-3 prostate 6.17% | SK-MEL-5 melanoma -71.9% | UACC-62 melanoma -2.94% | LOX IMVI melanoma -58.5% | SK-MEL-28 melanoma -31.6%

Cc1nssc1=S
inactive: HCT-15 colon 104% | HT29 colon 102% | SNB-75 CNS 92.3% | SNB-19 CNS 96.5% | U251 CNS 102% | PC-3 prostate 88.2% | SK-MEL-5 melanoma 108% | UACC-62 melanoma 104% | LOX IMVI melanoma 89.4% | SK-MEL-28 melanoma 101%

CCOC(=O)NNc1nncc2ccccc12
inactive: HCT-15 colon 101% | HT29 colon 104% | SNB-75 CNS 120% | SNB-19 CNS 99.2% | U251 CNS 97.2% | PC-3 prostate 97.7% | SK-MEL-5 melanoma 105% | UACC-62 melanoma 101% | LOX IMVI melanoma 90.8% | SK-MEL-28 melanoma 122%

COc1ccc(-c2nnc(SCC(=O)Nc3ccc(C(=O)/C=C/c4ccccc4)cc3)o2)cc1OC
inactive: HCT-15 colon 94.6% | HT29 colon 93.4% | SNB-75 CNS 92.8% | SNB-19 CNS 92.2% | U251 CNS 98% | PC-3 prostate 100% | SK-MEL-5 melanoma 87.1% | UACC-62 melanoma 92.4% | LOX IMVI melanoma 85.9% | SK-MEL-28 melanoma 106%

CCCN1C(=O)CSC1=Nc1ccc2cc3ccc(N=C4SCC(=O)N4CCC)cc3nc2c1
active: HT29 colon 4.45% | SK-MEL-5 melanoma -17.7%
inactive: HCT-15 colon 24.4% | SNB-75 CNS 29.6% | SNB-19 CNS 55.4% | U251 CNS 36.9% | PC-3 prostate 16.7% | UACC-62 melanoma 36.9% | LOX IMVI melanoma 11.4% | SK-MEL-28 melanoma 86.5%
